mut p53 react = mutant p53 pathway re-activators, primary screen, cell-based, SW480, luciferase, single point, HTS; SW480 PUMA-promoter luciferase, p53 mutant reactivation; activation, % at 9.98 µM; 28,000 tested, 1.5% active; in the data active = activation above about 52%
STAT3 binder = STAT3 binders, primary screen, biochemical, small molecule microarray, single point, set 2; Signal transducer and activator of transcription 3 (Homo sapiens), P40763; calls only; His-STAT3 binding, anti-His fluorescence; 17,000 tested, 0.2% active;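 active = compounds whose four printed spots each show fluorescence over background unusually high for their array block, chance value under 7%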
Myc binder = binders of human c-Myc, primary screen, biochemical, small molecule microarray, anti-His fluorescence | Myc proto-oncogene protein (Homo sapiens), P01106 | 17,000 tested, 1.5% active | calls only | His-c-Myc binding;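 active = spot fluorescence over background with P-value below 7% in all four replicate spots, showing protein binding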;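 also: score is binary with 100 for all four spots passing and 0 otherwise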
mut p53 SMM = binders of human mutant p53, primary screen, biochemical, small molecule microarray, anti-GST fluorescence. mutant tumor protein p53 (GST-tagged), Homo sapiens. small molecule microarray binding. calls only. 17,000 tested, 0.4% active;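 active = compounds whose four printed spots each glow above background more than chance allows, each with a p-value under 7%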
NFkB binder = binders of NF-kB p50 subunit, primary screen, biochemical, small molecule microarray, anti-His fluorescence; Nuclear factor NF-kappa-B p105 subunit (Homo sapiens), P19838; anti-His fluorescence binding; calls only; 17,000 tested, 1.3% active; AID 624139, 2012;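 active = spot fluorescence over background significantly raised, with a chance value under 7% in all four replicate spots of the compound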;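 also: probe protein is his-tagged human p50 processed subunit at 1 µg/ml; raw spot fluorescence signals with no normalization applied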
Target sequence (P19838 1-433 limits assumed): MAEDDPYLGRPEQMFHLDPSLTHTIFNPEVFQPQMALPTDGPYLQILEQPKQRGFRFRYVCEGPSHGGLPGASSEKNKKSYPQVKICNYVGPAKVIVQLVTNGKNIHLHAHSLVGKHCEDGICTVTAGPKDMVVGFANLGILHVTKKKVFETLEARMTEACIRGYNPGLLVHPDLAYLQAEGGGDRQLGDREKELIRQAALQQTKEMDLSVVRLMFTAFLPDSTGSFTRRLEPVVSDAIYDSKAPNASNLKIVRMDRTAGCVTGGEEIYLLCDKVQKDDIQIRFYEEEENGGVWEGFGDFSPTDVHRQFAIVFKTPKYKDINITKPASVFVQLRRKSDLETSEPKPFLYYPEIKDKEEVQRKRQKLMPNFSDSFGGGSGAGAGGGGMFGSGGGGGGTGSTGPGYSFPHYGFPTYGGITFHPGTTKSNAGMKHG
Starred values were filed as active, the others as inactive; i = inactive; . = no result given; + = active, no number. The list is not random: actives were taken first. Their share in the collection is about 2.6%.

SMILES	mut p53 react	STAT3 binder	Myc binder	mut p53 SMM	NFkB binder
COc1ccc2c(c1)c(=O)oc1c(C)c(OCC(=O)NCC3CCCO3)ccc12 (configuration not stated)	52*	i	i	i	i
O=S(=O)(Nc1ncccn1)c1ccc(NC(=S)Nc2ccc3c(c2)CCC3)cc1	19	.	.	.	.
O=C(COc1ccc(Cl)cc1Cl)Nc1cccc(-c2nnc(-c3ccccc3)o2)c1	39	.	.	.	.
C[C@@H]1CCCCO[C@@H](CN(C)C(=O)c2ccccc2)[C@@H](C)CN([C@H](C)CO)C(=O)c2cc(NC(=O)Nc3cccc4ccccc34)ccc2O1	.	i	+	+	+
COc1ccc(C)cc1NC(=O)CN(c1ccc(Cl)cc1)S(C)(=O)=O	-5	.	.	.	.
C[C@]12CCC(=O)N1CCc1c2[nH]c2ccccc12	.	i	i	i	i
C[C@H](CO)N1C[C@H](C)[C@@H](CN(C)CC2CC2)OCCCC[C@H](C)Oc2ccc(NC(=O)Nc3cccc4ccccc34)cc2C1=O	.	i	i	i	+
C[C@H](CO)N1C[C@H](C)[C@@H](CN(C)CC2CCCCC2)Oc2ccc(NS(=O)(=O)c3ccc(Cl)cc3)cc2CC1=O	-2	i	i	i	i
C[C@H]1CN([C@@H](C)CO)C(=O)Cc2cc(NC(=O)Cc3ccccc3)ccc2O[C@H]1CN(C)Cc1ccncc1	-5	i	i	i	i
C[C@H]1CCCCO[C@H](CN(C)C(=O)CCC(F)(F)F)[C@@H](C)CN([C@@H](C)CO)C(=O)c2cc(N(C)C)ccc2O1	-2	i	i	i	i
NC(=O)CN1CCN(CCN2C(=O)c3cccc4cccc(c34)C2=O)CC1	75*	i	i	i	i
COc1c(Cl)cc(C(=O)Nc2sc3c(c2C(=O)NC2CCS(=O)(=O)C2)CCC(C)C3)cc1Cl (configuration not stated)	-13	.	.	.	.
c1ccc(Cn2c(SCCN3CCOCC3)nc3ccccc32)cc1	8	i	+	i	i
Cc1ccc(-c2cc(C(=O)Nc3sc(C)c(-c4ccccc4)c3C(N)=O)c3ccccc3n2)o1	105*	.	.	.	.
O=c1cc(-c2ccc(O)c(O)c2)c2c(O[C@@H]3O[C@H](CO)[C@@H](O)[C@H](O)[C@H]3O)cc(O)cc2o1	7	i	i	i	i
C[C@H](CO)N1C[C@H](C)[C@@H](CN(C)C(=O)NC2CCCCC2)Oc2c(NC(=O)Nc3ccc(C(F)(F)F)cc3)cccc2C1=O	-37	i	+	i	+
C[C@@H]1CCCCO[C@@H](CN(C)C(=O)CCC(F)(F)F)[C@H](C)CN([C@@H](C)CO)C(=O)c2cc(NC(=O)Cc3ccccc3)ccc2O1	-21	i	i	i	i
COc1ccc(S(=O)(=O)Nc2cccc3c2O[C@H](CN(C)Cc2ccc(C(F)(F)F)cc2)[C@@H](C)CN([C@@H](C)CO)C3=O)cc1	-2	i	i	i	i
Cc1ccccc1OCC(=O)Nc1cccc(C(=O)O)c1	-93	.	.	.	.
O=C(COc1ccc(CO)cc1)Nc1ccccc1	66*	i	i	i	i
C[C@@H]1CCCCO[C@@H](CN(C)C(=O)C2CCCCC2)[C@@H](C)CN([C@H](C)CO)C(=O)c2cc(NS(=O)(=O)c3ccccc3)ccc2O1	-7	i	i	i	i
C[C@@H]1CN([C@@H](C)CO)C(=O)c2cc(NC(=O)Nc3cccc4ccccc34)ccc2O[C@@H](C)CCCCO[C@@H]1CN(C)C	-3	i	i	i	i
C=CCn1c2ccccc2c2nnc(SCc3ccccc3F)nc21	-20	.	.	.	.
C[C@H]1CN([C@@H](C)CO)C(=O)Cc2cc(NC(=O)Cc3cn(C)c4ccccc34)ccc2O[C@@H]1CN(C)S(=O)(=O)c1cccs1	-2	i	i	i	i
O=C(O)CCc1ccc(-c2cccs2)n1-c1cccc(C(F)(F)F)c1	14	.	.	.	.
SMILES	mut p53 react	STAT3 binder	Myc binder	mut p53 SMM	NFkB binder
OC1c2ccccc2-c2c3c(cc4c2C1NCC4)OCO3 (configuration not stated)	13	i	+	i	+
Cc1ccccc1OCC(=O)Nc1cccc(NC(=O)C(C)C)c1	62*	.	.	.	.
CC(C)(C)c1ccc(C(=O)NCCNc2ccccc2[N+](=O)[O-])cc1	114*	.	.	.	.
Cc1sc(NC(=S)NC(=O)c2ccco2)c(C(N)=O)c1C	59*	.	.	.	.
Cc1ccc(C)c(NC(=O)CN(c2cccc(F)c2)S(C)(=O)=O)c1	64*	.	.	.	.
C=C1CCC2(C(=O)O)CCC3(C)C(=CCC4C5(C)C[C@@H](O)[C@H](O)C(C)(CO)C5CCC43C)C2C1C (some centres not stated)	12	i	+	i	+
C[C@H]1CN([C@@H](C)CO)C(=O)c2cccc(NC(=O)NC3CCCCC3)c2O[C@H]1CN(C)C(=O)Nc1ccc(C(F)(F)F)cc1	-41	i	i	i	i
O=c1cc(-c2ccc(O)cc2)oc2c(C3OC(CO)C(O)C(O)C3O)c(O)c(C3OCC(O)C(O)C3O)c(O)c12 (configuration not stated)	1	i	i	i	i
Cc1ccc2nc(-c3ccc(NC(=O)Cn4nc([N+](=O)[O-])c(Cl)c4C)cc3)sc2c1	80*	.	.	.	.
CC(C)NC(=O)N(C)C[C@@H]1Oc2ncc(C#Cc3ccc(C(F)(F)F)cc3)cc2C(=O)N([C@H](C)CO)C[C@@H]1C	-13	i	+	+	+
CN(CC(=O)O)S(=O)(=O)c1cc(Cl)ccc1Cl	4	i	+	i	+

Screening results (PubChem BioAssay)
